In the supplement of paper PMC10646978:
± gives the standard deviation.

How the values were obtained:
Settings in all cases: modulator concentration 10 µM
[1] = system: RAW-Dual (murine macrophage reporter line); experiment: NF-kB reporter (SEAP) activity fold change vs agonist alone; higher = enhanced NF-kB activity
Method in brief: (§1)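 In 384-well plates holding 50 000 RAW-Dual murine macrophage reporter cells per well, compound at 10 μM final was pre-incubated for 1 hour at 37 °C, after which a PRR agonist was added overnight. Supernatant SEAP read with QUANTI-Blue at 620 nm absorbance reported NF-κB, and Lucia luciferase read with QUANTI-Luc luminescence reported IRF. Fold change values come from dividing each reporter signal by the mean of agonist-only control wells on the same plate, averaged over replicate plates with propagated errors.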

[2] = system: RAW-Dual (murine macrophage reporter line); experiment: IRF reporter (Lucia luciferase) activity fold change vs agonist alone; higher = enhanced IRF activity
Method in brief: as §1

[3] = system: RAW-Dual (murine macrophage reporter line); experiment: viability score (confluency relative to resting cells, overnight) (fraction); higher = more viable, active = viable (0.7 or more)
Method in brief: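 RAW-Dual macrophages in 384-well plates were exposed overnight to compound at 10 μM final. Confluency was imaged with IncuCyte, and two confluency masks were generated with IncuCyte software over all imaged wells. The viability score is confluency expressed relative to resting cells. Compounds were called viable if both masks exceeded 70% of resting cells.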

[4] = agonist: CpG ODN 1826 0.5 ug/mL

Compound	NF-kB reporter [1, 4]	NF-kB reporter ([1]; agonist: LPS 0.1 ug/mL)	NF-kB reporter ([1]; agonist: MPLA […])	IRF reporter ([2]; agonist: 3'3'-cGAMP 10 ug/mL)	IRF reporter ([2]; agonist: LPS 0.1 ug/mL)	IRF reporter ([2]; agonist: MPLA […])	viability score [3]
Cc1nc(N(C)C)nc(C)c1NC(=O)CC(C)C	0.95 ± 0.066	0.92 ± 0.075	0.837 ± 0.089	1.1 ± 0.055	0.967 ± 0.1	0.897 ± 0.39	1.01 (active)
C#CCC(Cc1cnc2nc(N)nc(N)c2n1)c1ccc(C(=O)N[C@@H](CCC(=O)O)C(=O)O)cc1 (some centres not stated)	0.605 ± 0.045	0.856 ± 0.14	0.778 ± 0.038	0.774 ± 0.18	0.955 ± 0.032	0.911 ± 0.083	0.667 (inactive)
COc1cccc2c1C(=O)c1c(O)c3c(c(O)c1C2=O)C[C@@](O)(C(=O)CO)C[C@@H]3O[C@H]1C[C@H](N)[C@H](O)[C@H](C)O1 [Prestw-438]	0.123 ± 0.007	0.0747 ± 0.019	0.112 ± 0.0071	0.03 ± 0.0031	0.0425 ± 0.0034	0.0335 ± 0.0064	0.114 (inactive)
Cl.N=C(N)NCCC[C@H](N)C(=O)O	1.12 ± 0.27	0.995 ± 0.08	1.03 ± 0.081	0.896 ± 0.036	1.38 ± 0.15	1.2 ± 0.23	1.01 (active)
CNC1CCCN(c2c(F)cc3c(=O)c(C(=O)O)cn(C4CC4)c3c2OC)C1 (configuration not stated)	0.783 ± 0.095	0.821 ± 0.04	1.12 ± 0.16	1.02 ± 0.048	1.35 ± 0.094	1.43 ± 0.14	0.999 (active)
N#CC[C@H](C1CCCC1)n1cc(-c2ncnc3[nH]ccc23)cn1	1.4 ± 0.11	0.341 ± 0.017	0.734 ± 0.074	0.269 ± 0.012	0.719 ± 0.063	0.764 ± 0.074	0.979 (active)
